# From PubChem BioAssay AID1259422 (The Scripps Research Institute Molecular Screening Center, 2018)
# Among all 640,000 compounds or so, about 9,300 (1.5%) were called active. The entries come from a sample that favours actives as a whole. A number with no mark means an inactive call. Rule as the data show it: active = inhibition above about 32%; inactive = the rest.
# Assay: TEAD-YAP interaction inhibition, primary screen, TEAD-YAP interaction inhibitor project, luminescence, HEK-TIYL cells (AID 1259422);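 also: 0% = median of test compound wells and 100% = reference inhibitor wells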
# Conditions: TEAD-Gal4/YAP UAS-luciferase luminescence, at 9.12 µM, active compounds read high
row,SMILES,inhibition
1,COc1ccc(-n2nc3cc(C)c(NC(=O)c4ccccc4I)cc3n2)cc1,-23.3%
2,CCC(=O)Oc1ccc(OC)cc1C1Oc2nc(SC)nnc2-c2ccccc2N1C(=O)CC (stereo not given),-5.21%
3,Cn1c2ccccc2n2cc(-c3ccc([N+](=O)[O-])cc3)nc12,-27.1%
4,O=[N+]([O-])c1ccc(S(=O)(=O)NCCSCc2ccco2)cc1,6.05%
5,CC(=O)Nc1ccc(S(=O)(=O)Nc2ccc(-c3nc4cccnc4s3)cc2)cc1,7.3%
6,CN1CCN(c2ccc(-c3cc(NCCOc4ccccc4)nc(N)n3)cc2)CC1,23.1%
7,CNC(=O)C(=O)Nc1cc(OC)ccc1OC,10.2%
8,COc1ccc2[nH]cc(CCNC(=O)C3CCN(c4nc5ccccc5n4C)CC3)c2c1,34.1% (active)
9,CCOC(=O)c1cnc2nc(NCc3cccc(OC)c3)[nH]n2c1=O,3.92%
10,CC(=O)Nc1ccc(Nc2nc(-c3ccccc3)nc3c2ncn3C(C)C)cc1,18%
11,O=C(CCCn1nnc(-c2ccccc2F)n1)c1ccc(O)cc1,-5.05%
12,CCn1c(SCC(=O)Nc2nc3ccc(OC)cc3s2)nc2cccnc21,3.19%
13,COc1cccc(/C=C/C(=O)c2cc3ccccc3oc2=O)c1,-6.12%
14,FC(F)(F)c1cccc(-c2ccc(/C=N/Nc3nn[nH]n3)o2)c1,4.88%
15,CC(C)(C)c1ccc(C(=O)NNC(=O)c2ccccn2)cc1,41.6% (active)
16,Cc1nc(C)c(-c2csc(Nc3ccc(Br)cc3)n2)s1,52.5% (active)
17,CCOC(=O)C1=C(C)N=c2s/c(=C\c3ccc(-c4ccc([N+](=O)[O-])cc4OC)o3)c(=O)n2C1c1ccccc1 (stereo not given),-12.5%
18,COc1ccc(-c2c(C)nn3c(NCCO)c4c(nc23)CCCC4)cc1,0.55%
19,Cc1ccc(C)c(OCC(=O)NC(C)(C)C)c1,1.69%
20,COCCn1nnnc1CN(Cc1ccco1)CC1CCCO1 (stereo not given),-5.83%

row,SMILES,inhibition
1,c1cc(-c2nc3c(c(N4CCCCC4)n2)CNCC3)ccn1,-3.63%
2,CCN1CCN(C2=C(Cl)C(=O)N(c3cccc(C(=O)OC)c3)C2=O)CC1,23.4%
3,Clc1ccccc1-c1cnn2c(N3CCOCC3)ccnc12,16.7%
4,CS(=O)(=O)c1ccc(C(=O)OCC(=O)c2ccc3c(c2)OCCO3)cc1[N+](=O)[O-],2.27%
5,Cc1[nH]ncc1-c1ccc2nc(NC(=O)C3COc4ccccc4C3)sc2c1 (stereo not given),60.2% (active)
6,CCOc1ccc(NS(=O)(=O)c2ccc(Cl)cc2)cc1,3.58%
7,Oc1ccc(/C=N/Nc2ncc(F)c(N3CCOCC3)n2)c(O)c1,58.7% (active)
8,COc1cc(Nc2cc(C)nc(Nc3nc4ccccc4n3C)n2)cc(OC)c1OC,1.6%
9,CCOC(=O)Cn1c(=O)oc2cc(S(=O)(=O)N3CCN(CC)CC3)ccc21,-3.33%
10,CCc1ccccc1NC(=O)NCCNc1cc(-n2nc(C)cc2C)nc(C)n1,-1.06%
11,COc1ccc(Cc2nnc(N/N=C/c3ccccc3O)[nH]c2=O)cc1OC,85.4% (active)
12,CCOCC(=O)NCc1ccc2c(c1)cc(C)n2C,-6.23%
13,COc1ccccc1NC(=O)CSc1n[nH]c(C)n1,5.98%
14,Cc1ccc(NC(=O)CSc2nc3cc4c(cc3cc2C#N)OCCO4)cc1,20.6%
15,COc1ccc(CCNC(=O)c2cc(-c3ccccc3OC)n[nH]2)cc1OC,2.42%
16,O=C(Nc1ccc2c(c1)OCCO2)C(=O)Nc1ccc2nc3n(c(=O)c2c1)CCCCC3,-4.8%
17,COc1cccc(-c2cnn3c(N4CCC(O)CC4)ccnc23)c1,21.5%
18,CCCCN(CCCC)C(=O)Nc1nc2ccccc2[nH]1,59.5% (active)
19,Cc1cccc(Cc2cnc(NC(=O)COc3cccc(C)c3)s2)c1,5.87%
20,O=C(c1cc(COc2ccc(F)cc2Cl)on1)N1C[C@@H]2CCC[C@H]1C2,-37.5%

row,SMILES,inhibition
1,O=C(N/N=C/c1ccc([N+](=O)[O-])o1)c1cc(Cl)ccc1O,2.15%
2,COc1cc2c(cc1OC)C1CN3CCc4cc(OC)c(OC)cc4C3CN1CC2 (stereo not given),5.47%
3,Cc1ccc(-c2c(Nc3cccc(F)c3)c(=O)c2=O)cc1C,53.5% (active)
4,COc1cc(C2Nc3ccccc3NC3=C2C(=O)CC(c2ccccc2Cl)C3)cc(Cl)c1O (stereo not given),54.8% (active)
5,COc1cc(C(=O)Nc2cc(-c3nc4ccc(C)cc4o3)ccc2C)ccc1OCc1ccc(Cl)cc1,-64.2%
6,COc1ccc(OC)c(C2/C(=C(\O)c3ccc(Br)cc3)C(=O)C(=O)N2CCCn2ccnc2)c1 (stereo not given),-4.36%
7,Cc1ccc(NC2=C(Cl)C(=O)OC2OC(=O)c2ccccc2Br)cc1 (stereo not given),9.63%
8,CCN(CC)C(=O)c1cc(-c2ccc(O)cc2)on1,-1.47%
9,O=C1C2C3C=CC(C3)C2C(=O)N1c1ccc(Oc2ccc(Br)cc2)cc1 (stereo not given),-3.86%
10,Cc1cc(NC(=O)c2ccccc2Br)ccc1O,77% (active)
11,Clc1ccccc1-c1noc(-c2ccc(-c3ccccc3)cc2)n1,6.4%
12,Cc1ccc(S(=O)(=O)N2CCCCC2CCNC(=O)C(=O)NCCO)cc1 (stereo not given),-1.73%
13,CCCCSc1nc2sc3c(c2c(=O)n1-c1ccc(OC)cc1)CCCC3,-1.35%
14,Cc1nn2c(NCc3ccncc3)c3c(nc2c1-c1ccccc1)CCC3,-22.7%
15,C/C(=N/NC(=O)c1ccccn1)c1ccccc1,14.7%
16,COc1ccc(NC(=S)NNS(=O)(=O)c2ccc(NC(C)=O)cc2)cc1,43.9% (active)
17,COc1ccc(N=C2SC(C(=O)Nc3ccc(C)cc3C)CC(=O)N2CCc2ccc(OC)c(OC)c2)cc1 (stereo not given),9.84%
18,CCn1c(=O)c2ccccc2n2c(SCC(=O)N(C)C3CCCCC3)nnc12,-7.16%
19,CCN(CC)CCNC(=O)c1ccc(Nc2cc(Nc3ccccc3C(=O)NC)c(C(F)(F)F)cn2)nc1,96.8% (active)
20,Cc1cc(Cl)c(S(=O)(=O)N2CCCc3ccccc32)cc1OCC(N)=O,4.13%
